The text below walks through data of PubChem BioAssay AID686978 (National Center for Advancing Translational Sciences (NCATS), 2013).

Molecules are shown by their SMILES. Out of some 420,000 compounds screened, about 64,000 (15%) were called active. About 27% were inconclusive and are not listed. The call rests on the fitted dose curve; in most records, active means well fitted inhibition curve with a large enough effect; inconclusive means small, poorly fitted or top-dose-only effect; inactive means flat fitted curve, though single readings scatter. Only a sample is shown. A call without a number means that no potency is given here.
Potency means the concentration at half of the fitted maximal effect.

This experiment can be described thus: qHTS for Inhibitors of human tyrosyl-DNA phosphodiesterase 1 (TDP1): qHTS in cells in absence of CPT. Further: nearly all actives have a fitted effect of over 55% in size. The following applies: DT40 Tdp1-/- hTDP1 cells, no CPT, ATP luminescence, 48 h; activity change, negative = growth inhibition: at 46.2 µM (top of the series). The essentials: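 Cells were dispensed at 400 per well, compounds added by pin tool, plates incubated ≥48 hr at 37 °C, then CellTiter-Glo added for 30 min at room temperature before luminescence reading. Line: DT40 Tdp1-/- complemented with hTDP1; camptothecin omitted.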
(In general: qHTS replaces the single test concentration by a dilution series.)
Consider `COCCN1C(=O)N[C@@H](CCc2ccccc2)[C@H](C(C)=O)[C@H]1C`, for which the Potency result is “inactive”.

`O=C(CN1CCN(S(=O)(=O)c2ccc(F)cc2)CC1)NC1CC1`: the Potency result was “inactive”. The value for `COc1ccc(C(C#N)Nc2ccccc2C)cc1` (centres undefined) was “inactive”; that for `CNC[C@H]1OCc2cnnn2CCCC(=O)N([C@H](C)CO)C[C@@H]1C` was “inactive”; that for `COc1ccc(NC(=O)CN(C)C(=O)c2cc(C)oc2C)cc1` was “inactive”.

In the case of `Cn1c(=O)n(CCc2ccccc2)c(=O)c2c1nc1n2CCCN1c1ccccc1`, the Potency result was “inactive”. The value for `CCc1c(C)nc2c(OC)cccc2c1Cl` was “inactive”; that for `O=C(Nc1ccccc1Cl)N1CCC(CN2CCCCC2)CC1` was “inactive”; that for `Cc1cccn2c(=O)nc(SCC(=O)NCc3ccccc3Cl)nc12` was “inactive”. Then `O=S1(=O)N=C(N(CCO)/N=C/c2ccccc2F)c2ccccc21`, with 0.92 µM (active); and `O=C(N/N=C/c1ccc(O)cc1)/C(=C/c1ccc([N+](=O)[O-])cc1)NC(=O)c1ccccc1`, with “inactive”. Consider `CS(=O)(=O)N(CC(=O)N1CCCC1)Cc1ccccc1`, for which the Potency entry is “inactive”. Then `O=C1[C@H]2[C@@H](c3ccc(C(F)(F)F)cc3)N[C@]3(CCCN(Cc4ccc(Br)cc4)C3=O)[C@H]2C(=O)N1Cc1ccccc1`, with 23.1 µM (active). For `COc1ccccc1N1CCN(C(=O)c2cc(=O)c3cc(C)ccc3o2)CC1`, the Potency is 23.1 µM (active). The value for `Cc1nn(C)c(C)c1C(C)NC(=O)c1ccc(OC2CCN(Cc3ccccn3)CC2)cc1` (centres undefined) was “inactive”. As for `COC(=O)[C@@]12C[C@@H](CC(=O)N3CCCCC3)C(=O)N(Cc3ccc4c(c3)OCO4)C1=CCC(C)(C)C2`, the Potency is 20.6 µM (active). As to `NC(=O)C1=C[C@@H](c2ccc3c(c2)OCO3)C[C@@H](OCCCCO)O1`, the Potency result is “inactive”. Then `CC/C(C)=N/Nc1nc2sc3c(c2c(=O)[nH]1)CC(C)(C)OC3`, with “inactive”; and `CCOC(=O)N1CCC(N2Cc3cccc(C(=O)Nc4ccc(S(=O)(=O)N(CC)CC)cc4)c3C2=O)CC1`, with “inactive”; and `CC(Nc1ccc([N+](=O)[O-])cc1[N+](=O)[O-])c1ccccc1` (centres undefined), with 20.6 µM (active). The value for `O=C(O)c1ccc(NC(=O)c2ccc(COc3ccc(Cl)cc3)o2)cc1` was “inactive”. The value for `CCCNC(=S)NC1CC2CCCC(C1)N2CC(C)C` (centres undefined) was “inactive”; that for `O=S1(=O)CCO[C@H]2Cc3ccccc3[C@H]2N1Cc1ccccc1` was “inactive”.

In the case of `COc1cccc(N2C(=O)CC(N3CCc4ccccc4C3)C2=O)c1` (centres undefined), the Potency entry was “inactive”. Then `CS(=O)(=O)N(CC(=O)NC1CCCC1)Cc1ccc(F)cc1`, with “inactive”; and `Cc1ccc(-c2csc(-c3cc(C)on3)n2)cc1`, with “inactive”. Then `CCOc1ccc(NC(=O)N2CCN(CC)CC2)cc1`, with “inactive”; and `CSCCC(NC(=O)COc1ccccc1)C(=O)N1CCN(c2cccc(C(F)(F)F)c2)CC1` (centres undefined), with 13 µM (active). The value for `CCOC(=O)Cn1c(SC)nc2sc3c(c2c1=O)CC(C)(C)OC3` was 14.6 µM (active).

Take `Cn1c(=O)c2cc(S(=O)(=O)NCCC(=O)Nc3ccc(F)cc3F)ccc2n(C)c1=O`: the Potency result was “inactive”. Then `CCOc1ccc(CNCCSc2nnnn2C)cc1`, with “inactive”; and `C[C@H](NC(=O)c1[nH]cnc1C(=O)Nc1nccs1)c1ccccc1`, with “inactive”; and `CCOc1ccc(S(=O)(=O)N2CCCCC2)cc1NC(=O)CN1CCCC1c1cccs1` (centres undefined), with 2.06 µM (active). The value for `COc1ccc(-c2csc(Nc3cccc(C)n3)n2)cc1OC` was 25.9 µM (active); that for `Cc1ccc(NC(=O)/C(=C\c2ccccc2)NC(=O)c2ccco2)cc1` was “inactive”; that for `C#CCOCCOCCOCCNc1nc(N2CCN(C(=O)[C@H](CCCCN)n3cc([C@@H](N)C(C)CC)nn3)CC2)nc(N2CCN(C(=O)[C@H](Cc3ccc(O)cc3)n3cc([C@@H](N)C(C)CC)nn3)CC2)n1` (some centres undefined) was “inactive”.

Turning to `NNC(=O)CSc1nnc(-c2ccccc2)n1-c1ccccc1`, the Potency result is “inactive”. The value for `Cc1ccc2cccc(OCCCOc3ccccc3CO)c2n1` was 23.1 µM (active); that for `CC(C)(C)C(=O)CSc1nc2ccccc2o1` was “inactive”; that for `Cc1cccn2cc(-c3cccc(S(=O)(=O)N4CCCCC4)c3)nc12` was “inactive”. Then `CCOC(=O)CNC(=O)CSc1nnc(-c2cccc(OC)c2)n1CC`, with “inactive”; and `CCc1cc(=O)oc2cc(C)cc(OC(C)C(=O)O)c12` (centres undefined), with “inactive”. The value for `Cc1ccc(O/C=C2\OC(=O)c3ccccc32)cc1` was “inactive”. On to `O=C(N/N=C/c1cccc(O)c1)c1cc2c(ccc3ccccc32)o1`, for which the Potency result is “inactive”.

In the case of `O=C(Cn1ccc([N+](=O)[O-])n1)NCc1cccs1`, the Potency result is “inactive”.

As to `C=CCN(N=Nc1cccc([N+](=O)[O-])c1)c1cccc([N+](=O)[O-])c1`, the Potency result was “inactive”. Then `Cn1c(=NC(=O)c2ccc3c(c2)OCCO3)sc2cc(S(C)(=O)=O)ccc21`, with “inactive”; and `COc1ccccc1N1CCN(C(=O)c2ccc(S(=O)(=O)N3CCCCC3)cc2)CC1`, with 25.9 µM (active). The value for `CC(C)(C)c1ccc(C(=O)NCC(=O)OCN2C(=O)c3ccccc3C2=O)cc1` was “inactive”; that for `CCOc1ccc(NC(=O)CSc2ncnc3c2sc2ccccc23)cc1` was “inactive”.

`COCCCNC(=O)C1CCN(c2ccc(N3CCOCC3)nn2)CC1`: the Potency result was “inactive”.

As for `N/C(=N\S(=O)(=O)c1ccc(Cl)cc1)N1CCOCC1`, the Potency result is “inactive”. Then `CCc1nnc(NS(=O)(=O)c2ccc(NC(=S)NC(=O)/C=C/c3cccs3)cc2)s1`, with “inactive”; and `CC1(C)NC(=O)N(CC(=O)Nc2ccc(-c3ccccc3)cc2)C1=O`, with “inactive”; and `CCCC(=O)Nc1nnc(-c2ccccc2)o1`, with “inactive”.

In the case of `O=C(Nc1ccccc1)Nc1nnc(COc2ccccc2F)s1`, the Potency was 10.3 µM (active). The value for `O=C(CC1CCCCC1)NCc1ccc(F)cc1` was “inactive”.

For the compound `Cc1ccc(S(=O)(=O)c2nc(NCCCn3ccnc3)sc2Cl)cc1`, the Potency was 20.6 µM (active). Then `Cc1cc2nc(NC(=O)c3ccc(S(=O)(=O)N4CCOCC4)cc3)sc2cc1C`, with “inactive”; and `CC(=O)c1cc2c(cc1N)OCO2`, with “inactive”; and `O=C(Nc1ncc2c(n1)-c1ccccc1OC2)c1ccc(Cl)cc1`, with “inactive”.

On to `Cc1c(NC(=O)/C=C/C(=O)O)cccc1[N+](=O)[O-]`, for which the Potency result was “inactive”. As for `COc1ccc(C(=O)N[C@H](C(=O)NCc2ccccc2)C(C)C)cc1`, the Potency entry is “inactive”. The value for `Cc1ccc(OCC(=O)Nc2ccc(-c3nc4ncccc4o3)cc2)cc1` was “inactive”.

Regarding `CC(C)(C)NC(=O)NCc1ccco1`, the Potency entry is “inactive”. The value for `CCCc1cc(C(=O)Nc2ccc(Cl)cn2)cs1` was “inactive”; that for `Cc1cccc(Nc2ccccc2C(=O)NCc2ccco2)c1C` was 20.6 µM (active); that for `CCC(=O)Nc1c(C)n[nH]c1C` was “inactive”.

Consider `CC1CCCCN1CCCNC(=O)Cn1ncc2c([nH]c3ccccc32)c1=O` (centres undefined), for which the Potency result is “inactive”.

With `COC(=O)c1ccc(/C=C2/C(=O)Oc3ccccc32)cc1`, the Potency result is “inactive”.

On to `CSc1ccc(C#N)cc1NC(=O)c1ccc(Cl)cc1`, for which the Potency entry was “inactive”. The value for `COc1ccc2c(CC(=O)OCC(=O)NC(N)=O)coc2c1` was “inactive”; that for `CC1Cc2ccccc2N1S(=O)(=O)c1cccc(C(=O)OCC(=O)N2CCOCC2)c1` (centres undefined) was “inactive”; that for `CCOCCOC(=O)C1=C(C)NC(=O)NC1c1ccc2c(c1)OCO2` (centres undefined) was “inactive”. Then `COc1ccc2oc(=O)c(C(=O)N3CCCc4ccccc43)cc2c1`, with “inactive”; and `COc1ccccc1CNC(=O)c1ccc(SC)cc1OC`, with 15.8 µM (active). Take `COc1ccc(N(C(=O)CNC(=O)c2ccco2)C(C(=O)NCC2CCCO2)c2ccccc2)cc1Cl` (centres undefined): the Potency result is “inactive”. The value for `CCCC(=O)n1nc(-c2ccccc2)nc1N` was “inactive”; that for `CSc1nnc(SCc2nc3sc(C(=O)O)c(C)c3c(=O)[nH]2)s1` was “inactive”; that for `Cc1ccc(CSc2nc3ccsc3c(=O)n2CCC(C)C)cc1` was 23.1 µM (active). The value for `COc1ccc(C(=NN)c2ccc(OC)cc2)cc1` was “inactive”; that for `O=C(CCS(=O)(=O)c1ccccc1Cl)Nc1ccc(S(=O)(=O)Nc2ncccn2)cc1` was “inactive”; that for `CC1(c2ccc3ccccc3c2)NC(=O)NC1=O` (centres undefined) was “inactive”. Then `C/C(=N\NC(=O)c1ccccc1C)c1ccc(N2CCOCC2)cc1`, with “inactive”.

On to `O=C(Nc1cccnc1)c1ccc(Cl)c([N+](=O)[O-])c1`, for which the Potency entry is “inactive”. Then `COCOc1cc(O)c(C(=O)/C=C/c2ccc(OCOC)c(OCOC)c2)c(OCOC)c1`, with 23.1 µM (active). As to `Cc1ccccc1OCc1nc2c3cnn(-c4ccccc4F)c3ncn2n1`, the Potency result is “inactive”. Then `CCC(CC)c1nnc(NC(=O)C2=COCCO2)s1`, with “inactive”; and `CCOc1ccc(N2CC(C(=O)NCc3ccccn3)CC2=O)cc1` (centres undefined), with “inactive”; and `Cc1ccc(S(=O)(=O)N(Cc2ccc(Cl)cc2)c2ccccc2C(=O)NCc2cccnc2)cc1`, with 23.1 µM (active). Take `O=C(OCC(=O)N1CCN(C(=O)c2ccco2)CC1)c1c(Cl)cccc1Cl`: the Potency entry was “inactive”. Then `O=S(=O)(c1cccc(C(F)(F)F)c1)N1c2ccccc2-n2cccc2C1c1cccnc1` (centres undefined), with 18.4 µM (active); and `Cc1cc(C)c(S(=O)(=O)c2cc(F)ccc2C)c(=O)[nH]1`, with “inactive”. As for `COc1ccccc1C(=O)NCCC(=O)NC(C)CCc1ccccc1` (centres undefined), the Potency entry is “inactive”. Then `Clc1ccc(-c2csc(-c3ccncc3)n2)cc1`, with “inactive”; and `COc1ccccc1C(CNC(=O)c1cccc(NS(=O)(=O)c2ccc(Br)cc2)c1)N(C)C` (centres undefined), with 18.4 µM (active); and `COc1cc(CN2CCNC(=O)C2CC(=O)NCCc2ncccc2C)cc(OC)c1` (centres undefined), with “inactive”. For the compound `CC(=O)c1ccc(NC(=O)Nc2ccc([N+](=O)[O-])cc2C)cc1`, the Potency is 16.4 µM (active). Then `Cc1nnc(NC(=O)CCCOc2ccccc2)s1`, with “inactive”; and `COCc1c(N)c(C)nc(Cl)c1C#N`, with “inactive”. As to `Cc1ccc(S(=O)(=O)N(C)C)cc1NC(=O)c1n[nH]c(=O)c2ccccc12`, the Potency was 23.1 µM (active). `Cc1cc(NC(=O)CSc2nnc(-c3ccco3)n2N)no1`: the Potency result was “inactive”. In the case of `CC1CCCCC12NC(=O)N(CC(=O)OCC(=O)NCc1ccc(F)cc1)C2=O` (centres undefined), the Potency result was “inactive”. As for `CC1CN(c2cc(=O)n(-c3cccc(Br)c3)c(=O)[nH]2)CC(C)O1` (centres undefined), the Potency entry is “inactive”.
